Measured values reported in the supplement of paper PMC10849652.
About 8,800 targets were measured; listed, in parts, are those with a hit and a random draw of the rest. About 0.5% of all pairs of compound and target were hits.

compound: CC1=C(SC2=C1C(=N[C@H](C3=NN=C(N32)C)CC(=O)N)C4=CC=C(C=C4)Cl)C; assay: log2 fold change, soluble protein after heating vs DMSO (PISA); higher = thermal stabilisation; K562 lysate, 10 uM; active = over 0.2 and 3.5 SD of the protein, either way, in both replicates (recomputed)
Outline: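 Quantification was by TMTpro 16plex LC-MS/MS with equalised channel sums, applied to the supernatant after 21,000xg for 90 min. Samples were crude K562 extract at 1 mg/mL protein in PBS pH 7.4 with 1 mM MgCl2, treated with 10 μM compound for 30 min, heated for 3 min across 48°C-58°C, pooled and brought to 0.5% NP-40 at 4°C. Values are log-two fold changes in thermal stability relative to solvent controls, from duplicates.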

Sequence of UniProt O95429 (O95429 whole entry, looked up): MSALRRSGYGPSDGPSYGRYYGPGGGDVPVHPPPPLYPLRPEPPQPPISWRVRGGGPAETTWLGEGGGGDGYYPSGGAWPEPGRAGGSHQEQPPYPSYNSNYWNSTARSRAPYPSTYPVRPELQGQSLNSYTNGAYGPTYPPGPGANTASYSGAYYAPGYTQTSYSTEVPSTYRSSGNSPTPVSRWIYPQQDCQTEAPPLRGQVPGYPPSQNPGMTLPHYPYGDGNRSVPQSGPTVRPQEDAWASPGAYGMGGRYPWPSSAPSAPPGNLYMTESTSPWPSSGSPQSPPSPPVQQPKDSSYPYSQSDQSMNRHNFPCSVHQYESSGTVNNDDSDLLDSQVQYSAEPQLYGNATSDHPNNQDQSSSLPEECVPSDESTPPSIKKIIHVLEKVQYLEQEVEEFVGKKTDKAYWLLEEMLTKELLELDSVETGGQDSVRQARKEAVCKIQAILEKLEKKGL
Sequence of UniProt P15313 (P15313 whole entry, looked up): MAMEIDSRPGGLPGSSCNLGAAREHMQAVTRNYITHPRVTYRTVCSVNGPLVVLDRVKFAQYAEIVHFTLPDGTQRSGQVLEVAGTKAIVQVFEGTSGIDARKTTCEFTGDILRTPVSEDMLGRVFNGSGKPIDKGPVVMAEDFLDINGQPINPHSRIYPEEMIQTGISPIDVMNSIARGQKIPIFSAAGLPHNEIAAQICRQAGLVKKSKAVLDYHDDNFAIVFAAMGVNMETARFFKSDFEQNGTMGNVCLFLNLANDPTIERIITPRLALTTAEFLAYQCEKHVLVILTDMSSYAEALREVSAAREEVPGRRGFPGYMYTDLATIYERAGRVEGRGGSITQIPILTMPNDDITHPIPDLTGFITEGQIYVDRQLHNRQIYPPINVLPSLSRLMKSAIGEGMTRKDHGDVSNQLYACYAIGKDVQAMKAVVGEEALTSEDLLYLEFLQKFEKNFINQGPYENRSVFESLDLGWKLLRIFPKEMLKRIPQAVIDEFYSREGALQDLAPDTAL
Sequence of UniProt Q96SN8 (Q96SN8 whole entry, looked up): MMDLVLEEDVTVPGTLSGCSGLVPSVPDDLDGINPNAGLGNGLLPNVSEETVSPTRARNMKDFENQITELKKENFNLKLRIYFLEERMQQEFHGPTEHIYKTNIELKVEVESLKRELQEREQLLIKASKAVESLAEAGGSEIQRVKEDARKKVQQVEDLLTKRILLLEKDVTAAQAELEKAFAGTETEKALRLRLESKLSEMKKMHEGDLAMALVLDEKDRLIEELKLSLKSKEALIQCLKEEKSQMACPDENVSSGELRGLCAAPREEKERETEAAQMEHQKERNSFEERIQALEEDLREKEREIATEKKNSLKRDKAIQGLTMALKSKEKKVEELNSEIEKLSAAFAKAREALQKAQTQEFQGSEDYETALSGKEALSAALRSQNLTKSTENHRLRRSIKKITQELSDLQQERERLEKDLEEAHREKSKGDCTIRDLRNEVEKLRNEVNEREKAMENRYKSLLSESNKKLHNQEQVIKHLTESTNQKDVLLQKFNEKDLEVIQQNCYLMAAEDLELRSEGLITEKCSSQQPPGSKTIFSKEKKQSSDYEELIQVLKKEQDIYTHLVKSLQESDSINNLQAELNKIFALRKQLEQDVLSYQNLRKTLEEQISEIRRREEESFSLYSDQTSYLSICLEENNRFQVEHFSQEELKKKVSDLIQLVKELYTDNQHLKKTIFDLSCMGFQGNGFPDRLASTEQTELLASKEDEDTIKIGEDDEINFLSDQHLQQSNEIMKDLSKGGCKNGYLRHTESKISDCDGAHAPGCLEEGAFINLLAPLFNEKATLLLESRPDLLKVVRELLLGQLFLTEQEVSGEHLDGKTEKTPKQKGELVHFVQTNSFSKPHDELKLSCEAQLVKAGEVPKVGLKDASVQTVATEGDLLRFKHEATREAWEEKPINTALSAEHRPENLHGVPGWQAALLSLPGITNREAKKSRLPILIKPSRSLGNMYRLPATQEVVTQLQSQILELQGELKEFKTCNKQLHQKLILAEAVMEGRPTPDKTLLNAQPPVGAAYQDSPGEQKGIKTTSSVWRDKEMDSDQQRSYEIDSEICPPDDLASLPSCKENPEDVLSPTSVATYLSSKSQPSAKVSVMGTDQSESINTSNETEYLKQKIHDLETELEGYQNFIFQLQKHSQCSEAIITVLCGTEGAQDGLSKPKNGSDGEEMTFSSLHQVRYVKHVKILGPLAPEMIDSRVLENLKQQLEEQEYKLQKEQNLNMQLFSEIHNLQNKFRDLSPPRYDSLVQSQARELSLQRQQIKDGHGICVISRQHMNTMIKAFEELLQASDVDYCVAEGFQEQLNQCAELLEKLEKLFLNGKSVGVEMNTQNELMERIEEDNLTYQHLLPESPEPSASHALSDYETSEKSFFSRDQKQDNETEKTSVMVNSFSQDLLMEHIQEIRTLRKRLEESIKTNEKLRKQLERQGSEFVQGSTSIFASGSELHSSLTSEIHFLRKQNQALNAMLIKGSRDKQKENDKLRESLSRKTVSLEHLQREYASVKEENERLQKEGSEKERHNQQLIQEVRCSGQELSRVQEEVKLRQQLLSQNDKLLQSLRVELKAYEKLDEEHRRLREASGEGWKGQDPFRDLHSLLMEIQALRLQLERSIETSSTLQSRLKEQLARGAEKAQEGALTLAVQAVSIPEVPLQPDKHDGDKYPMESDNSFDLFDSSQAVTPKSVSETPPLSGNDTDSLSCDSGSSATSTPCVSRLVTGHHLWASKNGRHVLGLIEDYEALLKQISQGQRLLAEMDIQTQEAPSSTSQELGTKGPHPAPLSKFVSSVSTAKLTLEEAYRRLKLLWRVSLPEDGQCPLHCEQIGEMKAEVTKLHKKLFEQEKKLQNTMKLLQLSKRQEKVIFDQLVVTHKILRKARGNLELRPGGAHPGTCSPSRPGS
Sequence of UniProt Q00537 (Q00537 whole entry, looked up): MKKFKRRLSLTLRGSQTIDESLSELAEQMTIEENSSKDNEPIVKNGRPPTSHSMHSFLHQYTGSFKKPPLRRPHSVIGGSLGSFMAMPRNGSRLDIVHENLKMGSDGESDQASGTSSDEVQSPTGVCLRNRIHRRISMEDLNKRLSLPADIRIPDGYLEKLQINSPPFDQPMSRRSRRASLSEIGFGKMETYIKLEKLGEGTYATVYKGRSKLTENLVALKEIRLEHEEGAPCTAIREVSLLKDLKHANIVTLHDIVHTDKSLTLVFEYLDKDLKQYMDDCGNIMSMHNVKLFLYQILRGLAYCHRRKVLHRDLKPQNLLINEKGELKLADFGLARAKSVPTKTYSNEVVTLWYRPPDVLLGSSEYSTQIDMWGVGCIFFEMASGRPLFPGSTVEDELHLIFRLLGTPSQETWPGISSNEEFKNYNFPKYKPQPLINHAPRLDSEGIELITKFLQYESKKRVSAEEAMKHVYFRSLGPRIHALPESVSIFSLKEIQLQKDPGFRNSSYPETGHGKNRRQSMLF
Sequence of UniProt Q8TAP6 (Q8TAP6 whole entry, looked up): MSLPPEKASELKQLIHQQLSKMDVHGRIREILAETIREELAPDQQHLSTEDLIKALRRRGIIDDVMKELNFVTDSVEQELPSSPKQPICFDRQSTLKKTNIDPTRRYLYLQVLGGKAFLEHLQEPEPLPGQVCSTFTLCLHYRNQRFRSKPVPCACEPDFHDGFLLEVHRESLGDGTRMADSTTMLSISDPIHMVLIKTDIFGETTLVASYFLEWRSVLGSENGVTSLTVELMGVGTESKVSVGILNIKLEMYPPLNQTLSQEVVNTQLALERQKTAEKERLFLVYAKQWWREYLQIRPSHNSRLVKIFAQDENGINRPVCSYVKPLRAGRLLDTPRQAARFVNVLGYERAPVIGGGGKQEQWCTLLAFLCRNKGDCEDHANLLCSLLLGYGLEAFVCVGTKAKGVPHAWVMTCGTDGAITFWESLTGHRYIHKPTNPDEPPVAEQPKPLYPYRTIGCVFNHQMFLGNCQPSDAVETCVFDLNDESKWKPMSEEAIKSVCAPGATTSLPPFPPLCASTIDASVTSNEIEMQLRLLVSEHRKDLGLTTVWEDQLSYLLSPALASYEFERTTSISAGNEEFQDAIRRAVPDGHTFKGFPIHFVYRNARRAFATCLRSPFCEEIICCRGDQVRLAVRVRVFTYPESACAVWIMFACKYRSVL
Sequence of UniProt Q06187 (Q06187 whole entry, looked up): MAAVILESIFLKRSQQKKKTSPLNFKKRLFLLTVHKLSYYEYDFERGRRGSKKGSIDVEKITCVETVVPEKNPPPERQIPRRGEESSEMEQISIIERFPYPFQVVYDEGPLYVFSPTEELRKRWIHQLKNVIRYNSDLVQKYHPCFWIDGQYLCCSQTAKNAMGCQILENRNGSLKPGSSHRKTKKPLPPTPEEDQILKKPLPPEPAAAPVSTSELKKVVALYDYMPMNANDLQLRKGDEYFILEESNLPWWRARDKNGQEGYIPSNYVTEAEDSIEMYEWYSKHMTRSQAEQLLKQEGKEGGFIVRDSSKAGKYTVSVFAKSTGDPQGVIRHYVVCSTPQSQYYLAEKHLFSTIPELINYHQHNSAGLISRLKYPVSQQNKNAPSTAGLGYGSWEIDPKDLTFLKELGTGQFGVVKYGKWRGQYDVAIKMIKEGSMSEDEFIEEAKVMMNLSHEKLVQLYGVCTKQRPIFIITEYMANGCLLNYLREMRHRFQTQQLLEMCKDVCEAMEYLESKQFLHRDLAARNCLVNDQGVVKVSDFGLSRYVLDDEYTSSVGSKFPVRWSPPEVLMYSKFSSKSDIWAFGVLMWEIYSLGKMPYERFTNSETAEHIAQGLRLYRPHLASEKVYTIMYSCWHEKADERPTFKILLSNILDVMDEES
Sequence of UniProt Q9BV29 (Q9BV29 whole entry, looked up): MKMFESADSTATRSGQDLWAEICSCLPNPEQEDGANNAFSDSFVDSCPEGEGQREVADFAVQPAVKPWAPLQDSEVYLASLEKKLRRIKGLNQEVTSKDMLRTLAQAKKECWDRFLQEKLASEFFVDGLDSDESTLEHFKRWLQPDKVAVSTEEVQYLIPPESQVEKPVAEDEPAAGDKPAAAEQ

**Q.** With CAPNS1 (UniProt U3KPR7) as the target, how does the log2 fold change read?
**A.** Its log2 fold change is 0.122 (inactive).

**Q.** Which log2 fold change does the source give for C3orf33 (UniProt Q6P1S2) here?
**A.** The log2 fold change was 0.143 (inactive).

**Q.** How did the log2 fold change turn out when BPHL (UniProt Q86WA6) was run?
**A.** Its log2 fold change is 0.038 (inactive).

**Q.** CDK16 isoform 2 (UniProt Q00536) was tested. Which log2 fold change did it give?
**A.** The log2 fold change was -0.059 (inactive).

**Q.** For CAMK2B (UniProt Q13554), which log2 fold change is on record?
**A.** Its log2 fold change is -0.052 (inactive).

**Q.** CCP110 (UniProt O43303) was tested. Which log2 fold change did it give?
**A.** Its log2 fold change is 0.093 (inactive).

**Q.** Which log2 fold change does the source give for CAMLG (UniProt P49069) here?
**A.** Its log2 fold change is 0.003 (inactive).

**Q.** How did the log2 fold change turn out when AUH (UniProt Q13825) was run?
**A.** Its log2 fold change is 0 (inactive).

**Q.** For CDCA8 (UniProt Q53HL2), which log2 fold change is on record?
**A.** The log2 fold change was 0.037 (inactive).

**Q.** Which log2 fold change does the source give for CDC42EP4 (UniProt Q9H3Q1) here?
**A.** The log2 fold change was -0.084 (inactive).

**Q.** For CDK5RAP2 (UniProt Q96SN8), which log2 fold change is on record?
**A.** Its log2 fold change is 0.038 (inactive).

**Q.** How did the log2 fold change turn out when CDK5RAP3 isoform 4 (UniProt Q96JB5) was run?
**A.** The log2 fold change was -0.018 (inactive).

**Q.** CCDC32 isoform 2 (UniProt Q9BV29) was tested. Which log2 fold change did it give?
**A.** Its log2 fold change is -0.103 (inactive).

**Q.** For CCDC85B (UniProt Q15834), which log2 fold change is on record?
**A.** The log2 fold change was -0.132 (inactive).

**Q.** With BCAR1 isoform 6 (UniProt P56945) as the target, how does the log2 fold change read?
**A.** The log2 fold change was 0.013 (inactive).

**Q.** With ATP6V1B1 (UniProt P15313) as the target, how does the log2 fold change read?
**A.** Its log2 fold change is 0.004 (inactive).

**Q.** Which log2 fold change does the source give for CANX isoform 2 (UniProt P27824) here?
**A.** Its log2 fold change is -0.022 (inactive).

**Q.** Which log2 fold change does the source give for CDK17 isoform 2 (UniProt Q00537) here?
**A.** Its log2 fold change is 0.099 (inactive).

**Q.** For CDC123 (UniProt O75794), which log2 fold change is on record?
**A.** Its log2 fold change is 0.02 (inactive).

**Q.** BLM (UniProt P54132) was tested. Which log2 fold change did it give?
**A.** The log2 fold change was 0.03 (inactive).

**Q.** How did the log2 fold change turn out when ATAD3B (UniProt Q5T9A4) was run?
**A.** Its log2 fold change is -0.033 (inactive).

**Q.** For CCDC130 (UniProt P13994), which log2 fold change is on record?
**A.** Its log2 fold change is 0.038 (inactive).

**Q.** For BAG4 (UniProt O95429), which log2 fold change is on record?
**A.** The log2 fold change was 0.021 (inactive).

**Q.** For CASC4 (UniProt Q6P4E1), which log2 fold change is on record?
**A.** Its log2 fold change is 0.027 (inactive).

**Q.** How did the log2 fold change turn out when CEP128 (UniProt Q6ZU80) was run?
**A.** The log2 fold change was 0.338 (inactive).

**Q.** With C12orf45 (UniProt Q8N5I9) as the target, how does the log2 fold change read?
**A.** The log2 fold change was 0 (inactive).

**Q.** Which log2 fold change does the source give for ATXN2 (UniProt Q99700) here?
**A.** The log2 fold change was 0.016 (inactive).

**Q.** Which log2 fold change does the source give for CBX5 (UniProt P45973) here?
**A.** The log2 fold change was -0.002 (inactive).

**Q.** Which log2 fold change does the source give for BSDC1 (UniProt Q9NW68) here?
**A.** Its log2 fold change is -0.025 (inactive).

**Q.** Which log2 fold change does the source give for ATG10 (UniProt Q9H0Y0) here?
**A.** The log2 fold change was 0 (inactive).

**Q.** For CEP76 (UniProt Q8TAP6), which log2 fold change is on record?
**A.** Its log2 fold change is -0.01 (inactive).

**Q.** For C16orf70 (UniProt Q9BSU1), which log2 fold change is on record?
**A.** The log2 fold change was -0.073 (inactive).

**Q.** How did the log2 fold change turn out when CARD11 (UniProt Q9BXL7) was run?
**A.** The log2 fold change was 0.252 (inactive).

**Q.** For CCT6A (UniProt P40227), which log2 fold change is on record?
**A.** Its log2 fold change is -0.007 (inactive).

**Q.** With BUB1B isoform 3 (UniProt O60566) as the target, how does the log2 fold change read?
**A.** The log2 fold change was -0.005 (inactive).

**Q.** Which log2 fold change does the source give for BTK isoform 2 (UniProt Q06187) here?
**A.** The log2 fold change was -0.033 (inactive).

**Q.** How did the log2 fold change turn out when CAMK2G isoform 8 (UniProt Q13555) was run?
**A.** The log2 fold change was -0.063 (inactive).

**Q.** How did the log2 fold change turn out when CEPT1 (UniProt Q9Y6K0) was run?
**A.** The log2 fold change was -0.017 (inactive).
